The campaign covered roughly 5,500 compounds. About 2,000 (36%) were called active. Roughly 18% stayed inconclusive and do not appear here. No stated cut-off is given here; in the data, active means normalized growth mostly below about 0.91 (no sharp cut-off); inconclusive means no clear call, values can overlap the other calls; inactive means mostly above about 0.92. The list shows a part of the results.
Assay: chemical genetic growth profiling, strain panel (AID 1159580);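 further: tested at 20 µM; growth read once vehicle control cultures reached saturation at 30 °C; 1 = growth at the plate median or of vehicle wells; lower values mean less growth of the strain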
Settings: S. cerevisiae deletion strains, growth OD

Measured: normalized growth

CC(=O)OCC(=O)[C@@]1(O)CC[C@H]2[C@@H]3CCC4=CC(=O)CC[C@]4(C)[C@H]3C(=O)C[C@@]21C
inactive: locus YAL040C, strain CLN3, active compounds read low 0.998 | locus YER002W, strain NOP16, active compounds read low 0.991 | locus YGR078C, strain PAC10, active compounds read low 1 | locus YNL175C, strain NOP13, active compounds read low 0.985 | locus YNL197C, strain WHI3, active compounds read low 0.982 | locus YNL224C, strain SQS1, active compounds read low 1.01 | locus YOR083W, strain WHI5 (second series), active compounds read low 0.976

— PubChem BioAssay AID1159580 (chemical genetic matrix, 2015)
